Data as given in the supplement of paper PMC8728848.
Many of the other results were omitted from the sample, so the strongest signals are more common in it than they were.

Tests used:
Test in all cases: glycan array binding signal (z-score within array); higher = stronger binding
Settings in all cases: glycan notation: IUPAC condensed, linker removed
[1] = target: Man(a1-2)Man(a1-6)[Man(a1-3)]Man(a1-6)[Man(a1-2)Man(a1-2)Man(a1-3)]Man
Summary of the method: (§1)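 Glycan array data were curated from 3228 arrays in the Consortium for Functional Glycomics database and kept only where the protein sequence was available. Glycan names were converted to IUPAC-condensed notation, and columns mapping to the same glycan were averaged. The binding signal is a within-array Z-score, averaged across arrays of the same protein sequence at different concentrations or buffers and across linkers. Negative Z-scores can be read as non-binding.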

[2] = target: Man(a1-3)[Man(a1-6)]Man(a1-6)[Man(a1-2)Man(a1-3)]Man(b1-4)GlcNAc(b1-4)GlcNAc
Summary of the method: as §1

[3] = target: Man(a1-3)[Man(a1-6)]Man(a1-6)[Man(a1-3)]Man(b1-4)GlcNAc(b1-4)GlcNAc
Summary of the method: as §1

[4] = target: Man(b1-4)GlcNAc
Summary of the method: as §1

[5] = target: Neu5Ac(a2-3)Gal(b1-3)GalNAc(b1-3)Gal(a1-4)Gal(b1-4)Glc
Summary of the method: as §1

[6] = target: Neu5Ac(a2-3)Gal(b1-3)GlcNAc(b1-2)Man
Summary of the method: as §1

[7] = target: Neu5Ac(a2-3)Gal(b1-4)GlcNAc
Summary of the method: as §1

[8] = target: Neu5Ac(a2-3)Gal(b1-4)GlcNAc(b1-2)Man(a1-3)[Neu5Ac(a2-3)Gal(b1-4)GlcNAc(b1-2)Man(a1-6)]Man(b1-4)GlcNAc(b1-4)[Fuc(a1-6)]GlcNAc
Summary of the method: as §1

[9] = target: Neu5Ac(a2-3)Gal(b1-4)GlcNAc(b1-2)[Neu5Ac(a2-3)Gal(b1-4)GlcNAc(b1-4)]Man(a1-3)[GlcNAc(b1-4)][Neu5Ac(a2-3)Gal(b1-4)GlcNAc(b1-4)Man(a1-6)]Man(b1-4)GlcNAc(b1-4)GlcNAc
Summary of the method: as §1

[10] = target: Neu5Ac(a2-3)Gal(b1-4)[Fuc(a1-3)]GlcNAc(b1-3)Gal(b1-4)[Fuc(a1-3)]GlcNAc(b1-3)Gal(b1-4)[Fuc(a1-3)]GlcNAc
Summary of the method: as §1

[11] = target: Neu5Ac(a2-3)[Neu5Ac(a2-6)]GalNAc
Summary of the method: as §1

[12] = target: Neu5Ac(a2-6)Gal(b1-4)GlcNAc(b1-2)Man(a1-3)[GlcNAc(b1-4)][Neu5Ac(a2-6)Gal(b1-4)GlcNAc(b1-2)Man(a1-6)]Man(b1-4)GlcNAc(b1-4)GlcNAc
Summary of the method: as §1

[13] = target: Neu5Ac(a2-8)Neu5Gc(a2-3)Gal(b1-4)GlcNAc
Summary of the method: as §1

[14] = target: Neu5Gc(b2-6)Gal(b1-4)GlcNAc
Summary of the method: as §1

B1: PX14379D-pdi-530-26-530 (Parabacteroides distasonis) (protein)
chain: DETVYDKLPADDFGQSTAELNALIGNSHNTMKKFWTEYMHLSECSGSMAVTPTRRGGDWYDGGQYREIYMHTWTSQTSRVKSAWKAATEAIGTCNEAIRKLQNSEILTEEEKAQDVADLRGVRAFWIYVMMDYWGNIPLLTEFHPTDKVFPGNSSRQEVFDWLIQEVEEIKDICPPATTENYGSFTQGAAYSLLAKLYLNAEAWGVTFSGNAYQKVIDNCDKVMAMGYILEPNWKDNFSVTNENSKEAILAATFSSSDTGNDGNVKNELHNNTLHYKDYLSLGITASGTWNGICAQPEYVRLFDEEDARLDGTFLTGLMIDKSTGKPIMTDHNNELNHTIDVNMIPGMEYDGTNWSAVEQHDGARCFKWEFASDLTSSMGNDFHIFRLADIYLMKAEALLRGGGSVSEATALVNTIRERGYGNSDHNYATVTLKEVQLERRLELAWEVYSRQDDIRFGCFTTGMWPQSNCERKADDYLKLLPVSQDAWQVNPNLKQNPGYAAFSK
glycan array binding signal (z-score) [1]: -0.013 | glycan array binding signal (z-score) [2]: -0.447 | glycan array binding signal (z-score) [3]: -0.474 | glycan array binding signal (z-score) [4]: -1.02 | glycan array binding signal (z-score) [5]: 0.43 | glycan array binding signal (z-score) [6]: 0.26 | glycan array binding signal (z-score) [7]: -0.826 | glycan array binding signal (z-score) [8]: 0.415 | glycan array binding signal (z-score) [9]: -0.482 | glycan array binding signal (z-score) [10]: -0.094 | glycan array binding signal (z-score) [11]: -1.44 | glycan array binding signal (z-score) [12]: 0.549 | glycan array binding signal (z-score) [13]: 12.8 | glycan array binding signal (z-score) [14]: -0.722
